Only a selection was taken, and hits are over-represented in it overall.
Pf Dd2 growth: qHTS Primary assay for Inhibitors of Plasmodium falciparum Dd2 growth in vitro. P. falciparum Dd2 growth, SYBR Green, 72 h. Potency, µM (top dose mostly 28.9 µM), for the others: at the top dose activity, negative = inhibition, hits mostly inhibitors. 120,000 tested, 4.3% active. AID 1347417, 2020; active = well fitted inhibition curve with a large enough effect;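 also: plate controls were DMSO vehicle for no effect and reference drug for full effect; nearly all actives have a fitted effect of over 65% in size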
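Readout: SYBR Green fluorescence, 485 nm excitation, 535 nm emission, after ~16 h lysis at 37C. Before that, Dd2-infected red cells (2.5% hematocrit) grew 72 h with compound, 29 uM top final concentration.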
Active calls of the source: *; i = inactive; [ ] = dose if it differs, or a comment. Potency is read from the fitted curve at half-maximal effect.

SMILES	Pf Dd2 growth
CCOc1ccc(CNC(=O)Cn2nc(N3CCN(c4ccccc4)CC3)ccc2=O)cc1	-2%
COc1ccccc1C(=O)NCc1ccc2c(c1)CCN2C(=O)c1cccc(C)c1	i
CCc1noc([C@@H]2CC(F)(F)CN2C(=O)c2cnco2)n1	5%
CN1CCN(c2cc(=O)c3ccnc(-c4cccc(CO)c4)c3o2)CC1	i
Cc1cc(-c2ccc(C)c(S(=O)(=O)N3CCC(C)CC3)c2)on1	i
Cc1ccccc1NC(=O)Cn1nc(-c2ccccc2)nc(Cc2ccccc2)c1=O	66%
O=C(c1ccoc1)N1CCN(c2cc(-c3cccs3)[nH]n2)CC1	i
COc1cccc(CN2C[C@@H]3C(=O)N(Cc4ccc5c(c4)OCO5)C(=O)[C@@H]3C2)c1	-18%
CCn1cc(CN2CCC3(CC2)CCN(Cc2ncc[nH]2)CC3CO)cn1 (configuration not stated)	-14%
COc1ccc(Nc2c3c(nc4nncn24)CCC3)cc1OC	i
COc1ccc(CN2CCC3(CN[S+](=O)([O-])c4ccccc4N3)C2)cc1 (configuration not stated)	i
Cc1cccc(CSc2nc3cccnc3n2Cc2ccc(C(=O)NCc3ccco3)cc2)c1	-14%
Cc1ccc(C2c3c(oc4ccccc4c3=O)C(=O)N2c2nnc(C)s2)cc1 (configuration not stated)	9%
COc1ccc(-c2nnc(C[C@@H]3C[C@@H](C(C)C)[C@H](CN(C)CCc4ccccn4)C=C3C)o2)cc1	11µM*
c1ccc2c(c1)CC(n1ccnc1-c1cc3n(n1)CCCNC3)C2	i
COc1cccc(NC(=O)CCNS(=O)(=O)c2ccc(Br)s2)c1	8%
COc1ccc(C(=O)NC2CCN(c3cc(-c4cccs4)[nH]n3)CC2)cc1OC	0%
COCCOCC(=O)N1CCCCCCNC(=O)[C@@H]2CCCC[C@@H]21	8%
COc1ccc(-c2nc3c(c(SCC(=O)Nc4cccc(O)c4)n2)Cc2c(CO)cnc(C)c2O3)cc1	5.6µM*
CCOc1ccc(NC(=O)N2CCC(c3ccc(C)cc3)C2)cc1 (configuration not stated)	i
O=C1NCc2ccccc2CC12CCCCN2Cc1ccnc2ccccc12 (configuration not stated)	8.9µM*
CN1CCN(C2CCN(Cc3ccccn3)C2=O)CC1 (configuration not stated)	-20%
Cc1cc(C)cc(-n2c(SCC(=O)Nc3nnc(C)s3)nc3c([nH]c4ccccc43)c2=O)c1	7%
CCOc1ccc(C2Cn3nnc(-c4nc(-c5ccncc5)no4)c3CO2)cc1 (configuration not stated)	-5%
COc1ccc(-c2nc(CSCC(=O)N3CCN(c4ccccc4)CC3)c(C)o2)cc1	7.1µM*
SMILES	Pf Dd2 growth
COC[C@@H]1CN(Cc2cccc(C#N)c2)C[C@H]1C(=O)NC1CC1	14%
Cc1ccc(CN2C[C@@H]3C(=O)N(CCc4ccccc4)C(=O)[C@@H]3C2)cc1	-6%
Cc1nc(C2CC(O)C2)cc(N(C)Cc2ccc3c(c2)OCO3)n1 (configuration not stated)	-3%
Cc1ccc(C(=O)Nc2cccc(C(=O)O)c2)cc1S(=O)(=O)N1CCCC1	-14%
C=CCN1CC2(CCC1=O)CCN(C(=O)CC(C)n1ccnc1C)CC2 (configuration not stated)	3%
O=c1cc(-c2ccccc2)c2cc(Cl)c3c(c2o1)CN(Cc1ccccc1)CO3	13µM*
COc1ccc(-c2cc(-c3ccncc3)cn3cncc23)cc1	10µM*
Cc1nc(C)c(C(=O)N2CCCCCC2c2nnc(-c3ccccc3)o2)s1 (configuration not stated)	-29%
CCc1nc2c(c(-c3ccc(OC)cc3)n1)CCN(Cc1ccc(C(F)(F)F)cc1)CC2	11µM*
CCOc1ccc(C(=O)Nc2ccc3nc(SCCOc4ccccc4)sc3c2)cc1	-14%
COc1cccc(CN2CCC(C(Cc3ccccc3F)N(C)C(=O)c3cccs3)CC2)c1O (configuration not stated)	i
CC(C)NC(=O)N1CC[C@H](c2nc3ccc(F)cc3[nH]2)C1	i
Cc1noc(-c2ccccc2Cl)c1C(=O)NCc1cccc(F)c1F	-13%
CCOc1ccc(NC(=O)Cn2cc(C(=O)C3CC3)c3ccccc32)cc1	5%
CC(C)=CCN1CCCC2(Cc3ccccc3CNC2=O)C1 (configuration not stated)	10µM*
COc1ccc(S(=O)(=O)c2cn(CC(=O)Nc3ccccc3)c3ccc(Cl)cc3c2=O)cc1	-13%
COc1ccccc1N1CCN(C2CCCN(C3CCN(Cc4ccccc4)CC3)C2)CC1 (configuration not stated)	13µM*
COc1ccc(C(=O)c2oc3ccccc3c2NC(=O)c2ccc(F)cc2)cc1	34%[5.79 µM]
CC1=C(C(=O)Nc2ccc(F)cc2F)C2(CCN(C(C)C)CC2)OC1=O	i
COCCN1C(=O)c2ccccc2C(C(=O)Nc2cc(C)ccn2)C12CCCCC2 (configuration not stated)	13µM*
CN(C)c1ccc(C(CNC(=O)COc2ccccc2)N2CCOCC2)cc1 (configuration not stated)	-16%
O=C(O)CCCNc1cc(N2CCN(C3CCCCC3)CC2)c2noc3c2c1C(=O)c1ccccc1-3	11µM*
O=C(Nc1cc(Cl)cc(Cl)c1)c1ccc(F)c(S(=O)(=O)N2CCCC2)c1	-16%
O=C1CC(c2ccccc2)N(C(=O)CNC(=O)c2ccncc2)CCCCCCN1 (configuration not stated)	31%
O=C(c1ccccn1)N1CCCn2cc(-c3ccccc3)nc21	-24%
SMILES	Pf Dd2 growth
N#Cc1cccc(CN2CCOC[C@H]2c2ncc(-c3ccc(F)cc3)[nH]2)c1	-10%[44.1 µM]
CCOc1ccc(CN2CCN(c3ncnc4sc5c(c34)CC(C)CC5)CC2)cc1 (configuration not stated)	25%
Cc1ccc(NC(=O)N2CCC(Cc3nncn3Cc3ccccc3)C2)cc1C (configuration not stated)	-6%
Cc1ccccc1Cn1c(SCc2ccc(C(=O)N3CCCCC3)cc2)nc2ccncc21	7.9µM*
c1cnc2nc(C3CCNC3)[nH]c2c1 (configuration not stated)	24%[44.1 µM]
CC(C)N[C@H]1C[C@@H](Cc2cc(COc3ccccc3)on2)C1(C)C	11µM*
COc1ccc(CCC(=O)N2CCC(Cc3nc(-c4ccc(F)cc4)no3)CC2)cc1	-23%
COc1ccc(NC(=O)Cn2c(N3CCCCC3)nc(C)c(C)c2=O)cc1	i
CCc1nncn1C1CCN(S(=O)(=O)c2ccc(Cl)s2)C1 (configuration not stated)	17%
O=[N+]([O-])c1cccc(-c2ncc[nH]2)c1	-12%[76.6 µM]
CNC(=O)c1ccc2c(c1)NC(C)(COc1ccccc1)CO2 (configuration not stated)	-18%[44.1 µM]
CCCSC1=NC2(CCN(C(=O)NC3CCCCC3)CC2)N=C1c1ccc(OC)cc1	11µM*
Cc1ccc(C(=O)/C=C/c2cn(CC(O)CN3CCCCCC3)c3ccccc23)cc1 (configuration not stated)	13µM*
O=c1cc(-c2cccnc2)nc(-c2ccc(CN3CC[C@@H](O)C3)cc2)[nH]1	-28%

Screening results: PubChem, National Center for Advancing Translational Sciences (NCATS)
